Outcome data for 17 compounds are collected here from PubChem BioAssay AID652119 (Broad Institute, 2013).

The source made the active and inactive calls.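 The calls were made as follows: active = compounds whose fitted half-maximal cell-killing potency is at most twice their top tested dose; inconclusive = flat curve with 30 to 70% signal loss, or poor fit; inactive = the rest.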

This assay is described as follows: loss of viability in embryonic kidney cells – cell-based, HEK293T, ATP luminescence, dry powder, cytotoxicity control, dose response (AID 652119). To be noted: CellTiter-Glo ATP luminescence, 48 h; series mostly up to 26 µM.
Turning to `CCOC(=O)C1(Cc2cccc(OC)c2)CCN(Cc2ccc(O)c(Cl)c2)CC1`, the compound was called inactive.
As for `CCOC(=O)C1(CCOC)CCN(Cc2ccc(O)c(Cl)c2)CC1`, the entry is “inactive”; as for `CCOC(=O)C1(CCOC)CCCN(Cc2ccc(Cl)cc2)C1` (configuration not stated), “inactive”; as for `CCOC(=O)C1(CCOc2ccccc2)CCN(Cc2ccc(OC)c(Cl)c2)CC1`, “inactive”.
For `O=C(Nc1ccccc1)C1(CCOc2ccccc2)CCN(Cc2ccc(O)c(Cl)c2)CC1`, the outcome was inactive.
In the case of `CCNC(=O)C1(CCOc2ccccc2)CCN(Cc2ccc(O)c(Cl)c2)CC1`, the outcome was inactive.
As for `CCOC(=O)C1(CCOc2ccccc2)CCN(Cc2cccc(Cl)c2)CC1`, the entry is “inactive”; as for `CCOC(=O)C1(CCOc2ccccc2)CCN(Cc2ccc(OC)cc2)CC1`, “inactive”.
With `O=C(N1CCCC1)C1(CCOc2ccccc2)CCN(Cc2ccc(O)c(Cl)c2)CC1`, the result was inactive.
As for `CC(C)(C)OC(=O)C1(CCOc2ccccc2)CCN(Cc2ccc(O)c(Cl)c2)CC1`, the entry is “inactive”; as for `C=CCOc1ccc(CN2CCC(CCOc3ccccc3)(C(=O)OCC)CC2)cc1Cl`, “inactive”; as for `C=CCOc1ccc(CN2CCC(CCOc3ccccc3)(C(=O)NC3CCCC3)CC2)cc1Cl`, “inactive”.
As for `C/C1=C\C[C@H](OC(=O)c2ccc(O)cc2)/C(C)=C/[C@@H](O)C(C)(C)CCC1`, the compound was called inactive.
To `CCOC(=O)C1CCN(C(=O)OC(C)(C)C)CC1` belongs “inactive”.
Take `CCOC(=O)c1c(CN2CCN(CCO)CC2)n(-c2ccccc2)c2cc(Br)c(O)cc12`: the compound was classed as inactive.
In the case of `C=CCOc1ccc(CN2CCC(CCOc3ccccc3)(C(=O)N3CCCC3)CC2)cc1Cl`, the result was inactive.
On to `CCOC(=O)C1(CCOc2ccccc2)CCN(Cc2ccc3[nH]c(=O)oc3c2)CC1`, for which the result was inactive.
